Compound activity deposited in PubChem by several laboratories.
PfHsp40 yeast = compounds rescuing yeast from Plasmodium falciparum HSP40 toxicity; S. cerevisiae expressing PfHsp40, growth rescue, ATP luminescence; growth rescue, % at 12.5 µM; 340,000 tested, 0.68% active; AID 504582; in the data active = growth rescue above about 28%, passing the limit was not always enough;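 also: yeast W303a lacking pdr1 and pdr3 grown in galactose medium; growth measured after three days at 30 °C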
SARS 3CLpro inh-1 = SARS-CoV 3CLpro protease inhibition. P0C6X7. recombinant SARS-CoV 3CLpro, quenched FRET peptide cleavage. inhibition, % at 6 µM. 290,000 tested, 0.14% active; in the data active = inhibition above about 12%
RN4220 kill = S. aureus RN4220 growth inhibition. OD600, 16 h. inhibition, % (no concentration beside the values). AID 1259311. 330,000 tested, 0.33% active; in the data active = inhibition above about 85%
Sa ugtP lethal = growth inhibition of S. aureus ugtP deletion strain. S. aureus RN4220 ugtP deletion, OD600 growth, 16 h. growth inhibition, % (concentration not given with the values). 330,000 tested, 0.54% active. AID 1259309; in the data active = growth inhibition above about 68%
BJeLR viability = kills HRASV12-expressing BJeLR cells; BJeLR (HRASV12) viability, CellTiter-Glo ATP luminescence, 48 h; inhibition, % (test concentration not listed); 300,000 tested, 0.17% active; AID 1554; in the data active = inhibition above about 50%
SARS 3CLpro inh-2 = SARS 3CLpro inhibition, confirmation assay; shares compounds with SARS 3CLpro inh-1; QFRET protease activity assay; inhibition, % at 6 µM; 380 tested, 36% active; AID 1879; in the data active = inhibition above about 13%
Of the large screens only hits and unclear results are named; the others gave an inactive call (follow-up assays come after a bar, where shown). This is a sample that favours compounds with a hit; in the whole collection about 1.3% have one here.

C/C(=N\NC(=O)c1ccc(Cl)c(Cl)c1)c1cccc(NC(=O)C(C)C)c1	SARS 3CLpro inh-1 23 (no result: RN4220 kill, Sa ugtP lethal) | SARS 3CLpro inh-2 inactive
CN1CCN(Cc2c(O)ccc3occ(C(=O)c4ccccc4)c23)CC1	none
O=[N+]([O-])c1cccc(NC(=S)N2CCc3ccccc3C2)c1	none (no result: RN4220 kill, Sa ugtP lethal)
O=c1c2cc(Cl)ccc2nc(-c2ccc(Cl)c(Cl)c2)n1O	none (no result: RN4220 kill, Sa ugtP lethal)
CCc1ccc(S(=O)(=O)/N=C2\C=C(Nc3ccc(C(=O)O)cc3)C(=O)c3ccccc32)cc1	SARS 3CLpro inh-1 17 (no result: RN4220 kill, Sa ugtP lethal) | SARS 3CLpro inh-2 inactive
CCCn1nnc(NC(=O)COc2ccc(C3CCCCC3)cc2)n1	SARS 3CLpro inh-1 14 | SARS 3CLpro inh-2 inactive
Cc1noc(NS(=O)(=O)c2ccc(NC(=O)Nc3ccc(Cl)c(Cl)c3)cc2)c1C	SARS 3CLpro inh-1 15.8 | SARS 3CLpro inh-2 inactive
O=C(O)COc1ccc(Br)cc1C(c1c(C(=O)O)[nH]c2ccccc12)c1c(C(=O)O)[nH]c2ccccc12	SARS 3CLpro inh-1 13 | SARS 3CLpro inh-2 16
CC(C)(C)C(=O)NC(=S)Nc1sc2c(c1C#N)CCCCC2	SARS 3CLpro inh-1 33.6 | SARS 3CLpro inh-2 inactive
CCOC(=O)c1c(C)[nH]c(C(=O)CSc2nnnn2-c2ccccc2)c1C	none
O=C(Nc1ccccc1O)c1ccccc1O	none
CC1CC(C)CN(S(=O)(=O)c2ccc(C(=O)N3CC(C)OC(C)C3)cc2)C1 (stereo unspecified)	none
COc1ccc(N(Cc2cc(=O)[nH]c3ccccc23)C(=O)CCl)cc1	SARS 3CLpro inh-1 16.2 (no result: RN4220 kill, Sa ugtP lethal) | SARS 3CLpro inh-2 24.6
c1ccc2c(N3CCOCC3)nc(-c3ccncc3)nc2c1	none
c1ccc(C[C@H]2CNCCN2CCc2cccc3ccccc23)cc1	none (no result: SARS 3CLpro inh-1, RN4220 kill, Sa ugtP lethal)
C/C(=N\N=C(/N)SC1CC(=O)N(c2ccc(Cl)cc2)C1=O)c1cccs1 (stereo unspecified)	SARS 3CLpro inh-1 12.8 (no result: RN4220 kill, Sa ugtP lethal) | SARS 3CLpro inh-2 inactive
O=C(C1=COCCO1)N(Cc1nnc(-c2ccc(Cl)cc2)o1)C1CC1	none (no result: SARS 3CLpro inh-1)
COC(=O)C1=C(C)N(CCCC(=O)O)C(=O)NC1c1cc2c(cc1[N+](=O)[O-])OCO2 (stereo unspecified)	none
COc1cc(/C=N/NC(=O)/C(=C\c2ccc3c(c2)OCO3)NC(=O)c2ccccc2)ccc1O	SARS 3CLpro inh-1 13 (no result: RN4220 kill, Sa ugtP lethal) | SARS 3CLpro inh-2 inactive
CCC(=O)N1CCN(c2nc(CC)nc3sc4c(c23)CCCC4)CC1	none
CCc1ccc(-n2c(C)n[nH]c2=S)cc1	none
COc1ccc(-c2cnnc(NN=Cc3ccc(O)c(OC)c3)n2)cc1	none (no result: PfHsp40 yeast, SARS 3CLpro inh-1, BJeLR viability)
O=C(CC1C(=O)NCCN1C(=O)Nc1ccc(C(F)(F)F)cc1)Nc1ccc(F)cc1 (stereo unspecified)	none
Cc1ccc(NC(=O)CN(C)C(=O)c2cccnc2Nc2cccc(C(F)(F)F)c2)cc1	PfHsp40 yeast 567, SARS 3CLpro inh-1 13 | SARS 3CLpro inh-2 inactive
CC1CCN(S(=O)(=O)c2ccc(C(=O)NC3CCS(=O)(=O)C3)cc2)CC1 (stereo unspecified)	none (no result: SARS 3CLpro inh-1)
O=c1[nH]c(C2CCN(S(=O)(=O)c3ccccc3F)CC2)nc2c1nnn2Cc1ccc(OC(F)(F)F)cc1	SARS 3CLpro inh-1 13 | SARS 3CLpro inh-2 inactive
Cc1cc(Br)cc(/C=N/NC(=O)c2ccc3c(c2)OCO3)c1O	none (no result: RN4220 kill, Sa ugtP lethal)
O=C(Nc1ccc(S(=O)(=O)Nc2cnc3ccccc3n2)cc1)c1ccc(F)cc1	none (no result: SARS 3CLpro inh-1)
N/C(=N\S(=O)(=O)c1cc(C(F)(F)F)cc(C(F)(F)F)c1)c1ccc(Cl)cc1	SARS 3CLpro inh-1 14.2 | SARS 3CLpro inh-2 inactive
CCOc1ccc2c(c1)C(=O)C(=O)N2CC1COc2ccccc2O1 (stereo unspecified)	SARS 3CLpro inh-1 58 | SARS 3CLpro inh-2 60
Cc1ccc(CN(c2ccc(C(=O)NCc3cccnc3)cc2)S(C)(=O)=O)cc1	none
COc1ccc(N2CCN(C(=O)c3cc(=O)[nH]c4ccccc34)CC2)cc1	SARS 3CLpro inh-1 27.0 | SARS 3CLpro inh-2 26.7
COc1ccc(Oc2c(-c3ccc(O)cc3O)n[nH]c2C)cc1	none
CC(=O)c1cc(N2CCOCC2)ccc1[N+](=O)[O-]	none
Cc1ccc(-c2noc(CN3CCOCC3)n2)cc1	none
CC1CCN(c2ccc3nnc(CCC(=O)NCCCOC(C)C)n3n2)CC1	SARS 3CLpro inh-1 16 | SARS 3CLpro inh-2 inactive
CC1Cc2cc(S(=O)(=O)N3CCC(C(=O)N(C)Cc4ccccc4)CC3)ccc2N1C(=O)C1CC1 (stereo unspecified)	none
COc1ccc(CCNC(=O)COC(=O)/C=C/c2ccc(OCC#N)c(OC)c2)cc1OC	none
O=C(Nc1ccccc1N1CCN(C(=O)c2ccc(Cl)cc2)CC1)c1cccc([N+](=O)[O-])c1	SARS 3CLpro inh-1 13.7 | SARS 3CLpro inh-2 inactive
CCOc1cccc(CNCc2cccnc2)c1OCc1ccccc1	none
Cc1ccc(OCC(=O)N/N=C/c2ccc([N+](=O)[O-])o2)cc1	SARS 3CLpro inh-1 12.6 (no result: RN4220 kill, Sa ugtP lethal) | SARS 3CLpro inh-2 inactive
COc1ccc2c(c1)C(=O)C(=O)N2CC1COc2ccccc2O1 (stereo unspecified)	SARS 3CLpro inh-1 35 | SARS 3CLpro inh-2 40
CN(C)CCNC(=O)c1onc(CSc2ccc(F)c(F)c2)c1C(=O)NCCN(C)C	none (no result: SARS 3CLpro inh-1, RN4220 kill, Sa ugtP lethal)
N#Cc1c(-c2ccc(Cl)cc2)c(C#N)c(=O)n(N)c1N	none
Cc1cc2c(cc1C)CSC(c1ccc3ccccc3c1O)SC2	none
Cc1nn(-c2ccccc2)c(N)c1C(c1ccccc1)c1c(C)nn(-c2ccccc2)c1N	SARS 3CLpro inh-1 13.9 | SARS 3CLpro inh-2 inactive
COc1ccc(CCNC(=O)C2CC2)cc1	none (no result: SARS 3CLpro inh-1)
O=C(Nc1ccc(OCC(F)(F)C(F)F)c(C(F)(F)F)c1)c1ccccc1O	SARS 3CLpro inh-1 13, RN4220 kill 112, Sa ugtP lethal 100 | SARS 3CLpro inh-2 15
COC(=O)c1ccccc1NC1=C/C(=N\S(=O)(=O)c2ccc(C(=O)O)cc2)c2ccccc2C1=O	none
Cn1cccc1-c1cc(C(=O)N/N=C/c2ccccc2Cl)[nH]n1	none (no result: RN4220 kill, Sa ugtP lethal)
Cc1cc(C(=O)CCl)c(C)n1-c1cccc([N+](=O)[O-])c1	SARS 3CLpro inh-1 20 (no result: BJeLR viability) | SARS 3CLpro inh-2 60
CC1(C)S[C@@H]2[C@H](NC(=O)COc3ccccc3)C(=O)N2C1C(=O)OCc1cc2ccccc2n1S(=O)(=O)c1ccccc1 (stereo partly specified)	none (no result: PfHsp40 yeast, RN4220 kill, Sa ugtP lethal)
Cc1ccc(C2CC(c3cccs3)=NN2C(=O)CCl)cc1 (stereo unspecified)	SARS 3CLpro inh-1 55, BJeLR viability 63 (no result: RN4220 kill, Sa ugtP lethal) | SARS 3CLpro inh-2 70
CC(N)=Nc1ccc([N+](=O)[O-])cc1	none
O=S(=O)(Nc1ccc(S(=O)(=O)Nc2nccs2)cc1)c1ccc(Br)cc1	SARS 3CLpro inh-1 47.3 | SARS 3CLpro inh-2 inactive
O=C(O)c1ccc(N2N=C(c3ccccc3)CC2c2ccccc2)cc1 (stereo unspecified)	SARS 3CLpro inh-1 13.2 | SARS 3CLpro inh-2 inactive
Cc1cc(C)c(C)c(S(=O)(=O)N2CCN(C(=O)c3cc(=O)[nH]c4ccccc34)CC2)c1C	SARS 3CLpro inh-1 55.1 | SARS 3CLpro inh-2 53.2
CSc1ccccc1C(=O)Nc1ccc(C)c(C)c1	none
CC(CC(=O)Nc1cccc2c1CCCC2)=NNC(=O)c1cccc2ccccc12	none (no result: PfHsp40 yeast, SARS 3CLpro inh-1, BJeLR viability)
O=C(O)c1cccc(NS(=O)(=O)c2ccc(C3CCCCC3)cc2)c1	SARS 3CLpro inh-1 12 | SARS 3CLpro inh-2 inactive
Cc1cc(NC(=O)CCN2C(=O)/C(=C\c3ccccc3Cl)SC2=S)no1	none
